For one compound, residual activity results are on record in ChEMBL document CHEMBL2218924, “A broad activity screen in support of a chemogenomic map for kinase signalling research and drug discovery” (Biochem J, 2013).

Assay [1] addresses T1, Serine/threonine-protein kinase TBK1 (Homo sapiens) (UniProt Q9UHD2).
T1 sequence (whole entry): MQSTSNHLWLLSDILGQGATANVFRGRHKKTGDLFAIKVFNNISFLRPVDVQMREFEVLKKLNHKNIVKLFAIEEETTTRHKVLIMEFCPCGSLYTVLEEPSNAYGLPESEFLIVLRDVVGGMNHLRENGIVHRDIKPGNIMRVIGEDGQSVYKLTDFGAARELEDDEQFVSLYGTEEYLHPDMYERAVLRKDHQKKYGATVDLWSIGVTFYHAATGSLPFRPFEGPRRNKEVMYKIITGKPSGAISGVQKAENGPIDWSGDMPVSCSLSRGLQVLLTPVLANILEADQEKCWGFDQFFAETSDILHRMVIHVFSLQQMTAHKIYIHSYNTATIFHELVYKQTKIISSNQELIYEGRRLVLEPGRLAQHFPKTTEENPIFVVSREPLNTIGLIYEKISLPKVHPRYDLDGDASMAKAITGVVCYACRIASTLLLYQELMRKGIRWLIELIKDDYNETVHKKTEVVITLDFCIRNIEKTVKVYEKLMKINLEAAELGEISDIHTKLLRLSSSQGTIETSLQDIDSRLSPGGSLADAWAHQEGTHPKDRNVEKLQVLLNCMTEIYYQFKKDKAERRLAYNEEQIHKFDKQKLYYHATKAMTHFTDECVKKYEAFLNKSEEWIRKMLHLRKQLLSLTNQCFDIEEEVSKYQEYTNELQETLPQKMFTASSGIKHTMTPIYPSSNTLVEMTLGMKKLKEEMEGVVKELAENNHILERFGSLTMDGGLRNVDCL
The conditions noted are these: at 10 µM.

Assay [2] deals with T2, TGF-beta receptor type-1 (Homo sapiens) (UniProt P36897).
T2 sequence (whole entry): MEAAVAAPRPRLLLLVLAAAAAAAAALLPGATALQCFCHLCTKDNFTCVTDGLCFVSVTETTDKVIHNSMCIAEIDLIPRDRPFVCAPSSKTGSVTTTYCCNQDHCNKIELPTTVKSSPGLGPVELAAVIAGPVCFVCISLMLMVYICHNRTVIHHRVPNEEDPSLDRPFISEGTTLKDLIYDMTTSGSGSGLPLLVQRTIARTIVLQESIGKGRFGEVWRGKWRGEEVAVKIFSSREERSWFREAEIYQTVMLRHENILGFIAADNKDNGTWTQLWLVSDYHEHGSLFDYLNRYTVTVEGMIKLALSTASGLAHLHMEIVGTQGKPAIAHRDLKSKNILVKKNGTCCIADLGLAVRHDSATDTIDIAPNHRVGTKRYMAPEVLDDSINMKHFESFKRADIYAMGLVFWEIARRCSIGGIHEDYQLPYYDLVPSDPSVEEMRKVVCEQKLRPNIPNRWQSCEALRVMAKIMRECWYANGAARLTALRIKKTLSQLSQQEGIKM
The following applies: at 1 µM.

In assay [3] the target is T2, TGF-beta receptor type-1 (Homo sapiens). The following applies: at 10 µM.
Assay [4] addresses Insulin-like growth factor 1 receptor (Homo sapiens) (UniProt P08069). The following applies: at 1 µM.
Assay [5] shares this target. The following applies: at 10 µM.
Assay [6] addresses T3, Inhibitor of nuclear factor kappa-B kinase subunit alpha (Homo sapiens) (UniProt O15111).
T3 sequence (whole entry): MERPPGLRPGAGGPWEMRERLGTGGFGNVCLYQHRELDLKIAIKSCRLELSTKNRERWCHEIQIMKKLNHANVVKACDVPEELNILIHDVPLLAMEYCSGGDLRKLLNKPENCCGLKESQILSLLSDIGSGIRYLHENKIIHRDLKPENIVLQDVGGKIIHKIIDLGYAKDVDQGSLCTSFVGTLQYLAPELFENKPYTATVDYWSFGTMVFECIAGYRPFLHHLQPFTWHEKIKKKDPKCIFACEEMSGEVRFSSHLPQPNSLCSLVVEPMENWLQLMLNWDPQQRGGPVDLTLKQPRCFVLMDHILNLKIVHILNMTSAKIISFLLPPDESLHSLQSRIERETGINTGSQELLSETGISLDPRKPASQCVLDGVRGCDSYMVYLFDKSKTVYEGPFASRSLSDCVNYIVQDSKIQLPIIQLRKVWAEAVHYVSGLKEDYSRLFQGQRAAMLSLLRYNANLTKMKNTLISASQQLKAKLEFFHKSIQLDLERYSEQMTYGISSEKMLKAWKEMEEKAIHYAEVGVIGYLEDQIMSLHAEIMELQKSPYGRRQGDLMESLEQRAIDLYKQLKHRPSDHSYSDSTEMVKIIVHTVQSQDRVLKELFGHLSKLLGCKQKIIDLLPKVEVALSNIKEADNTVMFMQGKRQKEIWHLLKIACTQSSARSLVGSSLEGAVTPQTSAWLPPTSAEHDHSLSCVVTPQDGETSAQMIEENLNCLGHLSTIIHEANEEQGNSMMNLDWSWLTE
The conditions noted are these: at 1 µM.

Assay [7] addresses T3, Inhibitor of nuclear factor kappa-B kinase subunit alpha (Homo sapiens). The following applies: at 10 µM.
For assay [8], the target named is T4, Inhibitor of nuclear factor kappa-B kinase subunit beta (Homo sapiens) (UniProt O14920).
T4 sequence (whole entry): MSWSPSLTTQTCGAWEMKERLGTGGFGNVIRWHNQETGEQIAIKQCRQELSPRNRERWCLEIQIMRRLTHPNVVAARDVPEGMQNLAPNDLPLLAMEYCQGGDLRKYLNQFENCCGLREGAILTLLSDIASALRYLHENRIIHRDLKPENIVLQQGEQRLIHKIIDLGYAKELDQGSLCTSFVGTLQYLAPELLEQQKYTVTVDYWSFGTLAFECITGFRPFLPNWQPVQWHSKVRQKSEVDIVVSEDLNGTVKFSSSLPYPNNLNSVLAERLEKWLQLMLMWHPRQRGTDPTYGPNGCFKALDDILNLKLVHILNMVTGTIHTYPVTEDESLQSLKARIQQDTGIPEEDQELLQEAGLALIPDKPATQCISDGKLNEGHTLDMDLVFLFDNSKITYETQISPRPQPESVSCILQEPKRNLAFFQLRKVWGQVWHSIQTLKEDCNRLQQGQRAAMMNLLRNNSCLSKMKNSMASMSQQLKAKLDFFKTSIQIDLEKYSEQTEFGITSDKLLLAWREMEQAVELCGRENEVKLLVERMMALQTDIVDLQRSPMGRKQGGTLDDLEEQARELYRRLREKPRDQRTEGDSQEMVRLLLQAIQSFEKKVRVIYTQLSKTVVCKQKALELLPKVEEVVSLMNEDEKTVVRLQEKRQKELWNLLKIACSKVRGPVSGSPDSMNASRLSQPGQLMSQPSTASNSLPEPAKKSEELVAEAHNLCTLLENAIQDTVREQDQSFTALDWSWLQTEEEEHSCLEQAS
The following applies: at 1 µM.

Assay [9] has as its target T4, Inhibitor of nuclear factor kappa-B kinase subunit beta (Homo sapiens). The conditions noted are these: at 10 µM.
The target in assay [10] is Insulin receptor (Homo sapiens) (UniProt P06213). The conditions noted are these: at 1 µM.
Insulin receptor (Homo sapiens), sequence (P06213 28-758 limits assumed): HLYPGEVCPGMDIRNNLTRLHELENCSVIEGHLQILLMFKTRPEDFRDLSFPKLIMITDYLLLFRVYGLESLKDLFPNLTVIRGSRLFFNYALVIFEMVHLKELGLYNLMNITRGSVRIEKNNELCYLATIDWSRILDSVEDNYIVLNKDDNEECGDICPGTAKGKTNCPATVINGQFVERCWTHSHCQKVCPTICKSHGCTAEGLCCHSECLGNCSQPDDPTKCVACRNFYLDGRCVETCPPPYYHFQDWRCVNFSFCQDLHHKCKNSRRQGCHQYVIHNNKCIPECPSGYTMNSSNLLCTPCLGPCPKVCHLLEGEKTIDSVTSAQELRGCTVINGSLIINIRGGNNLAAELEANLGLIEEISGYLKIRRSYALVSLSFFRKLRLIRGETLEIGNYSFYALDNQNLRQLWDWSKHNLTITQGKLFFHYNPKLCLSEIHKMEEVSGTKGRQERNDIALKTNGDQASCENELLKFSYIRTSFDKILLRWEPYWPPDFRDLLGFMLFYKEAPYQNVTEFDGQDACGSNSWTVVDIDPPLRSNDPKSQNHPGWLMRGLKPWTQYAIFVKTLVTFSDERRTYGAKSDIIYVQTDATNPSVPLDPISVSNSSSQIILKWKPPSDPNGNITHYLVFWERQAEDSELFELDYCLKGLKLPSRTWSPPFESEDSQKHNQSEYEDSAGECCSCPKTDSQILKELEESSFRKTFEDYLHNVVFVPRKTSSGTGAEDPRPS
Insulin receptor (Homo sapiens), sequence (P06213 763-1382 limits assumed): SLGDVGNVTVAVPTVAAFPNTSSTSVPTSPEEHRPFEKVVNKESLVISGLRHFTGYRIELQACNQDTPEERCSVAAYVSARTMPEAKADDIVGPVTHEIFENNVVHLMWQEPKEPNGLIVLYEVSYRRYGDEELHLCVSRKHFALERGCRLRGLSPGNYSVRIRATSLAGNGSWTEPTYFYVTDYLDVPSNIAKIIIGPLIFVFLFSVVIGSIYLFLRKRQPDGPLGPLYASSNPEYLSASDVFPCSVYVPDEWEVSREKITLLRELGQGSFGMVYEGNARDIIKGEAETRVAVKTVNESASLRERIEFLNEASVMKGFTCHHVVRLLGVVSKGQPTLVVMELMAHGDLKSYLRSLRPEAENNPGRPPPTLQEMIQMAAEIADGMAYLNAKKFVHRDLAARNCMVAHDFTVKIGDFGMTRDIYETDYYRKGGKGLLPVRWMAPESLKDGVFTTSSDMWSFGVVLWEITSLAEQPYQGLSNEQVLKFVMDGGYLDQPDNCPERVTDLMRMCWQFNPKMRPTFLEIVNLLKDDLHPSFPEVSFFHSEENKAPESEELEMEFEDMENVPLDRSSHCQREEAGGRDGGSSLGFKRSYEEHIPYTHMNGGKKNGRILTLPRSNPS

Insulin-like growth factor 1 receptor (Homo sapiens), sequence (P08069 31-736 limits assumed): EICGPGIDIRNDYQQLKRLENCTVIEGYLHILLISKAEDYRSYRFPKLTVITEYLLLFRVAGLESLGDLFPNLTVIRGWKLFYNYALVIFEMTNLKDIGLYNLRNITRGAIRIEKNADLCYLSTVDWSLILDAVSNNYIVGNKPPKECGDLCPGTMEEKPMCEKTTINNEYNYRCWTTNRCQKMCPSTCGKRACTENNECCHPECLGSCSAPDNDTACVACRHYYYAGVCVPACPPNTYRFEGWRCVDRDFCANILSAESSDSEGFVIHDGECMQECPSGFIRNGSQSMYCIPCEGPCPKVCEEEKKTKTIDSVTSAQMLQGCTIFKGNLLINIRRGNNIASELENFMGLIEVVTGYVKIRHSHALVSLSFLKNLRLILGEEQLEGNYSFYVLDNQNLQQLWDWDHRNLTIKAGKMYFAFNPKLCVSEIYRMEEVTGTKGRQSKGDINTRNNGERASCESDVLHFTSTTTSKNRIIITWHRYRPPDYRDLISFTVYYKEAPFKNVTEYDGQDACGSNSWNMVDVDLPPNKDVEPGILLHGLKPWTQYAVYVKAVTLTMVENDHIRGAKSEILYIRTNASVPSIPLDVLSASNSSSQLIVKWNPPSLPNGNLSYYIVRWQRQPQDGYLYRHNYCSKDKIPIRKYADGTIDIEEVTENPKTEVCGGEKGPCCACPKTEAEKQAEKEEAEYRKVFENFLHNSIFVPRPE
Insulin-like growth factor 1 receptor (Homo sapiens), sequence (P08069 741-1367 limits assumed): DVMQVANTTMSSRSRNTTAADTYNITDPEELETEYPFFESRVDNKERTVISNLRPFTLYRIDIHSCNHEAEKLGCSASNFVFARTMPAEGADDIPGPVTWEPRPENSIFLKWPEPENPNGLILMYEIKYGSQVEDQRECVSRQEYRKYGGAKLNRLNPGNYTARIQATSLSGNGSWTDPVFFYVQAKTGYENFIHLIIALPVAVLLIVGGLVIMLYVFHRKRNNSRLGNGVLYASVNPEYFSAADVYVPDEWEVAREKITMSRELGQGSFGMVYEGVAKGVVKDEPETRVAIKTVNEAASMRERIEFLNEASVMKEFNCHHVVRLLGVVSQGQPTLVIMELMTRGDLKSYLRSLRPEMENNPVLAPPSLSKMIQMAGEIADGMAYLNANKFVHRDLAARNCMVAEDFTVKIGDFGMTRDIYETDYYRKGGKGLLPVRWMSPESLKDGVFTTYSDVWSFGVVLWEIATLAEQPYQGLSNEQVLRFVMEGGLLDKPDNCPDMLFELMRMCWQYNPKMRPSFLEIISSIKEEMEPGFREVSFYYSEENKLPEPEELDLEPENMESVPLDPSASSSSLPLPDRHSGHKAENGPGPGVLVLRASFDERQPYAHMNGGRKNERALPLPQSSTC

As usually defined, the residual activity is the signal under treatment as a percentage of the control signal. In the case of `CO[C@H]1[C@@H](OC)C[C@H](C)[C@@H](OC)C2=CC(=O)C=C(NC(=O)/C(C)=C/C=C/[C@H](OC)[C@@H](OC(N)=O)/C(C)=C/[C@@H]1C)C2=O`, the residual activity in assay [1] worked out at 69%; in assay [2], 99%; in assay [3], 89%; in assay [4], 106%; in [5] it was 96%; in assay [6], 85%. The residual activity in assay [7] amounted to 113%; in assay [8], 111%; in assay [9], 107%; in [10], 109%.
